The results in this text go back to the supplement of paper PMC6555819.

The experiment deals with VDR:RXRa (NR concentration 270 nM, RXRa partner concentration 90 nM). Briefly: PBM binding z-score (relative to random genomic background probes); higher = stronger binding; sequences stand for … in GC…GCGATTGACAGCGTAGAATGAAGG
As to the method: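 Protein-binding microarray (Agilent 4x180K custom design, double-stranded 60-nt probes: 5' GC cap, 34-nt variable region, 24-nt constant primer region; full probe sequence given). Purified or IVT nuclear receptor:RXRα heterodimers (3:1 NR:RXRα, mostly 270:90 nM) or homodimers were incubated for 1 h in PBS with 2% milk and no ligand, then detected with Alexa488 antibodies. Fluorescence from o1-orientation probes (~5 replicates averaged) was converted to z-scores against 500 random hg19 background probes. Variable regions are seed direct-repeat (DR0–DR5) sites, all their single-nucleotide variants and half-site ablations.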
For the sequence AGAATGATGTTACCAAAGATCAGGGAAACGCTTG, the PBM binding z-score was -0.205.

Sequence ATCCCTAGGTAAAAGTTCAGTGAATCCCGAGGAT gave a PBM binding z-score of 0.958. For the sequence CCGACTGGGCCAAGGTTACCATAACGCACAGCCA, the PBM binding z-score is -0.185. With GCTAGTTGGTAAGTAAAAGGTCACACACCGGTCG, the PBM binding z-score was 3.82. As for CGTCCAAGGTCAGAGAGTTCAGTGAATGCCGAGT, the figure is 7.65; as for CCTCCAAGGTCAAGGTCAGTGAAAGAGACTCGAA, 4.69; as for CCTTACGGGTCAAGATTATAGCACGGGTGGTACG, 2.9. As for TCTATTGGTTGAAGGGCAACCGACGAGTCCGTTT, the figure is 0.889; as for GCTGCTAGGTCAGGTTGGTCAGCTTACGGGTACG, 0.539; as for TCTCGGAGGACACGAGGGTCAGAGCTTTCCAGAG, 1.7.

On to TCATATAGGTCAAGGTGAAAGTCGAACGATATGA, for which the PBM binding z-score came out at 2.94. As for TCGAGTAGGTTACCAATGGAGCATTCAGCTTTCT, the figure is -0.303. Then TCTAGCAGGCGAGAGGGTCACTCAAGAGGTACGG, with 1.49.

In turn, ATATGTAGGCTAGCTGGGGTCATTCAGACTAGGC showed a PBM binding z-score of 4.77. Then CCTAGTTGGTCAGGAGGTCACACTCCGGATATGA, with 3.82. As for CCTACTGGACCAAAAAGGTCATTGATGCCGATAA, the figure is 4.77; as for GCGACTGGGGCATGAGCAGGTTACCATAACTTAA, -0.262. As for TCATATAGGTAAAGGTGAAAATCGAACGATATGA, the figure is 0.688. Sequence TTTCGGAGGACACGAAGGTCAGAGCTTTCCAGAG gave a PBM binding z-score of 2.47.

On to TGTCCAAGTTCAAAGGTAACGTAAGTATCCACAC, for which the PBM binding z-score turned out to be 4.6. As for GCGACTGGGGCATCAGCAGATTACCATAACTTAA, the figure is -0.562. As for TCTATTAGTTGAGGGGCAACCGACGAGTCCGTTT, the figure is 0.965; as for TCTTGTAGATCAATAGAGGTTAAGAAAGTGCGCT, 1.8. Then TAGCCTAGGTAAGATCGGGCCAGTATACGCTATA, with -0.645. In the case of GGAACGAGGGCAAAGTTGCTAGCATCTGTCGACG, the PBM binding z-score was found to be 1.01. As for GCTGCTAGGACAGGTTGGTCAGCTAACGGGTACG, the figure is -0.674; as for GCTTACGGGTCAAAGGTTATAGCGTGAATAGAAT, 5.55; as for CGCGAAAGGTCGGTTGAGGTGAGTATACGGATAA, 2.25. As for CGAACTAGGTCATCCAGCACAGTGAATACATTGA, the figure is 2.34; as for CAAACTAGGTCAAGTGGTCAAAGTCCGCTTCCCG, 2.52. As for AATACAGGGTCATCGTAGGCCAGCGTACGCACAG, the figure is 5.21. Sequence CGAACTAGATCAGAACAGGACAGTGAAGGATGAT returned a PBM binding z-score of -0.438. GCATATAGGTAATACAATGTGAAAGTCCGATTGT: the PBM binding z-score was -0.0597. Then TCTGCCAGGTCAGTTGGTCAGCTAACGAGCTGCC, with 0.52; and ATCGAAAGGTCGAGGTGAGTCTAGAGAAAGGGAA, with 3.21; and ACTATTAGTTGACTTTGGGCAACCGATACGACGC, with 0.238. Then GCAGACAGTTGAAACGCAGGTAACTCAGGGTGGC, with -0.517; and TCATATAGGCAAAGGTGAAAGTCGAACGATATGA, with 0.976.

Consider TCTGCTAGGTGAGTTGGTCAGCTAACGAGCTGCC, for which the PBM binding z-score is -0.769. Then TAGCCTAGGTCAGATCGGGCCAATATACGCTATA, with 1.01.
